Most compounds without a hit are left out; they make up all but 10% or so of the library.
JMJD2A Tudor inh: JMJD2A Tudor domain (human) inhibition. O75164. AlphaScreen JMJD2A-Tudor / H3K4me3 peptide binding. Potency, µM (highest dose often 114 µM), hits mostly inhibitors. hit rate 4.4% among 390,000. AID 504339; also: nearly all actives have a fitted effect of over 50% in size
HP1b binding inh: inhibitors of HP1-beta chromodomain binding to methylated histone tails; Potency, µM (titrated, usually from 114 µM), usual class: inhibitors; AlphaScreen HP1-beta / biotin-H3K9me3 peptide binding; hit rate 0.56% among 390,000; P83916; also: nearly all actives have a fitted effect of over 70% in size
Target sequence (P83916 whole entry, looked up): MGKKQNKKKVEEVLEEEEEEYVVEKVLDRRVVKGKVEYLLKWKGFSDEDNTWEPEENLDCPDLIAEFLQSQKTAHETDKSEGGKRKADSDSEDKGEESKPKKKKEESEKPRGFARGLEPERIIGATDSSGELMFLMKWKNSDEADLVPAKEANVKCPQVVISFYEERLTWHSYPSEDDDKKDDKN
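HP1-beta protein (50 nM final) preincubated 30 min at room temperature with biotinylated H3(1-18)K9me3 peptide (50 nM) in PBS pH 7.4, 0.01% Tween-20, then compound added for 30 min. AlphaScreen streptavidin donor/nickel chelate acceptor beads (10 ug/mL final), 30 min dark, luminescence read.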
BAZ2B inh: inhibitors of human BAZ2B bromodomain; Potency, µM (series often up to 114 µM), usual class: inhibitors; hit rate 4.4% among 360,000; AlphaScreen BAZ2B-H3K14Ac peptide displacement; also: nearly all actives have a fitted effect of over 60% in size
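In this displacement format the biotinylated H3(5-23) peptide acetylated at Lys14 serves as ligand at 50 nM, with BAZ2B at 50 nM in PBS pH 7.4 containing 0.01% Tween-20. Donor and acceptor beads are 10 ug/mL final.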
GLS inh: blocks human kidney-isoform glutaminase activity; Potency, µM (titrated, usually from 45.5 µM), actives largely listed as inhibitors; GLS enzymatic activity, qHTS titration; hit rate 0.21% among 410,000
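Read-out is an Amplex red fluorescence increase coupled through glutamate oxidase and HRP, measured before and after 30 min room-temperature incubation. hKGA is in 45 mM KH2PO4 (pH 8.2) with 0.02% Tween-20; glutamine added as 1mM solution.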
G9a inh: inhibitors of human histone lysine methyltransferase G9a | G9a H3K9 monomethylation, AlphaScreen, 2 h | Potency, µM (top dose mostly 102 µM), actives largely listed as inhibitors | hit rate 8.8% among 350,000 | AID 504332; also: nearly all actives have a fitted effect of over 75% in size
Target sequence (Q96KQ7 913-1193 limits assumed): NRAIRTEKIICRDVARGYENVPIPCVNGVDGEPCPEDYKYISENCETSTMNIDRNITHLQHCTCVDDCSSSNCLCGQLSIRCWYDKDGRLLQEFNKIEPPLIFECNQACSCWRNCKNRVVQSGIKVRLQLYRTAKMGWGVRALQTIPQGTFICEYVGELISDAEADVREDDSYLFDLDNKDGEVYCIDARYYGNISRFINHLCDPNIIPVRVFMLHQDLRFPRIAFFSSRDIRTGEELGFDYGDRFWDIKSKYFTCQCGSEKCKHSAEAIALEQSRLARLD
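Step 1: enzyme (final 20 nM) with compound, 15 min RT. Step 2: substrate peptide 500 nM and SAM 20 uM, 2 h RT. Step 3: anti-H3K9me1 antibody and AlphaScreen beads, 10 min, then plate read.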
Of the large screens only hits and unclear results are named; the others gave an inactive call. Calls follow the shape of the dose curve; as a rule, active = well fitted curve in the direction sought with a large enough effect; inconclusive = small, poorly fitted or top-dose-only effect, or another doubt; inactive = no such curve, though single readings can be large; an effect the other way counts as inactive or inconclusive.

CCCN1CCc2[nH]c(=S)[nH]c(=O)c2C1	JMJD2A Tudor inh inconclusive, G9a inh 32µM
CCSC1=C(C#N)C(CC(C)C)C2=C(CCCC2=O)N1 (stereo not given)	none
CCCCc1ccc(/C=C2/C(=O)ON=C2c2ccccc2)s1	none
Cc1ccc2cc(C#N)c(SCC(=O)N3CCCC3)nc2c1	none
C=CCN=C(NC#N)SCc1ccccc1	none
CC(C)Cc1cc(C(=O)Nc2cccc(O)c2)no1	none (no result: G9a inh)
CCOc1cccc(OCCCCN2CCCCC2)c1	JMJD2A Tudor inh inconclusive, HP1b binding inh inconclusive, BAZ2B inh inconclusive, G9a inh 8.9µM
CC1CCN(C(=O)CSc2nc3ncccc3[nH]2)CC1	none
CNc1ccc2ncc(-c3cccc(C(=O)N(C)C)c3)n2n1	none (no result: JMJD2A Tudor inh, HP1b binding inh, BAZ2B inh, G9a inh)
O=C(CC(Nc1ccc(F)cc1)C(=O)O)c1ccccc1 (stereo not given)	GLS inh inconclusive, G9a inh 10µM
CCOC(=O)C1=C(C)N=c2s/c(=C/c3cccc([N+](=O)[O-])c3O)c(=O)n2C1c1ccc(OC)cc1OC (stereo not given)	JMJD2A Tudor inh 11µM, HP1b binding inh 7.1µM, BAZ2B inh 5µM, GLS inh inconclusive, G9a inh 7.1µM
O=C(O)CC/C(=N\Nc1ccc([N+](=O)[O-])cc1S(=O)(=O)N1CCOCC1)c1cccs1	GLS inh inconclusive, G9a inh 35.5µM
Cc1c(Br)c(O)c(Br)c(O)c1/C=N/n1c(-c2ccccc2)n[nH]c1=S	JMJD2A Tudor inh 25µM, HP1b binding inh inconclusive, GLS inh inconclusive, G9a inh 0.79µM
COc1ccccc1-n1c(SCC(=O)Nc2cc(C)on2)nc2c(c1=O)SCC2	none
COc1cccc(OCC(=O)O/N=C(\N)c2ccncc2)c1	none
CC1(C)COC(c2cc([N+](=O)[O-])ccc2Cl)=N1	none
CCOC(=O)c1c(NC(=O)CSc2nnc(CNc3ccc(OC)cc3)n2C)sc(C)c1C	JMJD2A Tudor inh 50µM, HP1b binding inh 20µM, BAZ2B inh 45µM, G9a inh inconclusive
CCOc1ccccc1NC(=O)c1c(NC(=O)COc2ccccc2)sc2c1CCCC2	none
COc1ccc(C2/C=C\CN(Cc3ccc(N(C)C)cc3)CC(=O)N2Cc2ccc(F)cc2)cc1 (stereo not given)	JMJD2A Tudor inh 25µM, HP1b binding inh inconclusive, BAZ2B inh 32µM, G9a inh inconclusive
CN(C)/C=N/c1nc2ccc3c(c2s1)CCCC3	none
CCN(CC)CCn1c2c(c(SCC(=O)Nc3cccc4ccccc34)nc1=O)CCCC2	G9a inh 13µM
OC(COc1ccc(Br)cc1)Cn1ccnc1 (stereo not given)	G9a inh 79µM
O=C(c1cc(-c2ccco2)nc2ccccc12)N1CCN(c2ccc(F)cc2)CC1	JMJD2A Tudor inh 56µM, BAZ2B inh 50µM, G9a inh inconclusive
COc1ccc(CCNCc2cc(C)n(-c3ccc(OC)cc3)c2C)cc1	JMJD2A Tudor inh 20µM, HP1b binding inh inconclusive, BAZ2B inh 28µM
CSc1ccccc1NC(=O)C1CCCO1 (stereo not given)	G9a inh 16µM
N#Cc1nc(Cc2cccc3ccccc23)oc1N1CCC(C(N)=O)CC1	none
CCC12CC3CC(C1)CC(C(=O)Nc1nn[nH]n1)(C3)C2	JMJD2A Tudor inh 25µM, BAZ2B inh inconclusive, G9a inh 20µM
COc1ccc([C@H](OC)[C@@]2(Cc3ccc(O)cc3)N=C(N)N(C)C2=O)cc1	none
CCN(CC)c1ccc(CNCc2cccs2)cc1	JMJD2A Tudor inh inconclusive, BAZ2B inh 50.1µM, G9a inh inconclusive
O=C(c1ccncc1)N1CCC2(CC1)CN(C(c1ccccc1)c1ccccc1)C2	none (no result: JMJD2A Tudor inh, HP1b binding inh, BAZ2B inh, GLS inh)
O=C(NCC(=O)N1CCN(c2ccccc2O)CC1)C1CCCCC1	GLS inh 5.62µM
CC(C)C(=O)Nc1ccc(S(=O)(=O)Nc2ccccn2)cc1	none
CCC(CC)NC(=O)CSc1ccc(S(=O)(=O)N2CCCCC2)cn1	G9a inh 50µM
CCN(CC)c1ccc(-c2sc(Nc3ccccc3)n[n+]2-c2ccc(F)cc2)cc1	JMJD2A Tudor inh 56µM, BAZ2B inh 28µM, G9a inh 45µM
CCCCCCn1cnc2c(oc3nc4c(cc32)CCCC4)c1=O	none
Cc1ccc(-n2cccc2/C=C2/NC(=O)N(CC(=O)Nc3cccc(C)c3)C2=O)cc1	BAZ2B inh inconclusive, G9a inh inconclusive
Nc1ccc(C(=O)Nc2ccc(Nc3ccncc3)cc2)cc1	none
COc1ccc(C2(N3CCN(c4cc(C)ccc4C)CC3)C(=O)c3ccccc3C2=O)cc1	JMJD2A Tudor inh inconclusive, BAZ2B inh inconclusive, G9a inh inconclusive
CCOCCn1c(CN2CCN(C)CC2)nc2c1c(=O)n(C)c(=O)n2C	none
Cc1ccc(N2CCN(C(=O)c3cc(-c4ccc(F)cc4)[nH]c3C)CC2C)cc1 (stereo not given)	JMJD2A Tudor inh inconclusive, HP1b binding inh inconclusive, BAZ2B inh 45µM, G9a inh inconclusive
Cc1nnc(NC(=O)c2nn(CC(C)C)c(=O)c3ccccc23)s1	none
COc1ccccc1NS(=O)(=O)c1cc(NC(=O)c2ccncc2)ccc1N1CCCC1	HP1b binding inh inconclusive, GLS inh inconclusive, G9a inh 7.94µM (no result: BAZ2B inh)
S=c1[nH]nc(-c2cccnc2)n1C1CCCCC1	JMJD2A Tudor inh 5µM, G9a inh 20µM
CCOC(=O)c1oc2c(O)c(O)ccc2c(=O)c1-c1nncn1-c1ccccc1	JMJD2A Tudor inh inconclusive, BAZ2B inh inconclusive, G9a inh 3.2µM
COc1ccc(C)cc1NC(=O)C1CCCN1C(=O)OCc1ccccc1 (stereo not given)	none
CCCCc1nc2n[nH]c(N)c2c2c1CSC(C)(C)C2	none
CCOC(=O)C1=C(C)N=c2s/c(=C\c3ccc(OCC(=O)O)cc3)c(=O)n2C1c1ccccc1OC (stereo not given)	JMJD2A Tudor inh 89µM, BAZ2B inh 79µM
COc1ccc(NC(=O)CSc2nnc(C(C)C)n2N)cc1	none
COc1cc2sc(-c3ccccc3OC)c(-c3ccc(OCCN4CCCCC4)cc3)c2cc1OC	JMJD2A Tudor inh 28µM, HP1b binding inh inconclusive (no result: BAZ2B inh, G9a inh)
C[C@H](NC(=O)[C@@H]1Cc2ccccc2CN1C(=O)OC(C)(C)C)C(=O)NC1CCCCC1	none
Cc1nn(S(=O)(=O)c2ccccc2)c(C)c1S(=O)(=O)N1CCOCC1	G9a inh 79.4µM
O=C1/C(=C/c2ccco2)SC(=S)N1CCC(=O)N1CCCCC1CCO (stereo not given)	BAZ2B inh 50µM, G9a inh 45µM
COc1ccccc1NS(=O)(=O)c1cc(NC(C)=O)ccc1N1CCCCC1	JMJD2A Tudor inh 79.4µM, HP1b binding inh inconclusive, G9a inh 8.91µM (no result: BAZ2B inh)
CC(C)c1ccc(NC(=O)[C@@H](C)NC(=O)[C@@H]2Cc3ccccc3CN2)cc1	G9a inh inconclusive
C/C(=N\NC(=O)c1ccc(Cl)c(Cl)c1)c1ccccn1	JMJD2A Tudor inh inconclusive, BAZ2B inh 7.9µM
Cc1cccnc1NC(=O)c1ccc(NS(=O)(=O)c2ccc3[nH]c(=O)[nH]c3c2)cc1	none

Assay outcomes deposited in PubChem by National Center for Advancing Translational Sciences (NCATS).
